# Measurements published in the supplement of paper PMC8728848.
# The entries come from a sample that favours the strongest signals as a whole.
# How the values were obtained:
# Assay in all cases: glycan array binding signal (z-score within array); higher = stronger binding
# Settings in all cases: glycan notation: IUPAC condensed, linker removed
# [1] = molecular target: Fuc(a1-2)Gal(b1-3)GalNAc(b1-3)Gal(a1-4)Gal(b1-4)Glc
# Summary of the method: (§1)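 From the Consortium for Functional Glycomics database, 3228 arrays were curated, keeping only those whose protein sequence was available. Binding is given as a within-array Z-score averaged across arrays sharing a protein sequence and across linkers. Negative Z-scores can be read as non-binding.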
# [2] = molecular target: Fuc(a1-2)Gal(b1-3)GlcNAc(b1-3)Gal(b1-4)Glc
# Summary of the method: as §1
# [3] = molecular target: Fuc(a1-2)Gal(b1-3)[Fuc(a1-4)]GlcNAc
# Summary of the method: as §1
# Fuc(a1-2)Gal(b1-4)Glc = molecular target: Fuc(a1-2)Gal(b1-4)Glc
# Summary of the method: as §1
# [4] = molecular target: Fuc(a1-2)[Gal(a1-3)]Gal(b1-4)GlcNAc(b1-2)Man(a1-3)[Fuc(a1-2)[Gal(a1-3)]Gal(b1-4)GlcNAc(b1-2)Man(a1-6)]Man(b1-4)GlcNAc(b1-4)GlcNAc
# Summary of the method: as §1
# [5] = molecular target: Fuc(a1-2)[Gal(a1-4)]Gal(b1-4)GlcNAc
# Summary of the method: as §1
# [6] = molecular target: Fuc(a1-2)[GalNAc(a1-3)]Gal(b1-3)GlcNAc(b1-2)Man(a1-3)[Fuc(a1-2)[GalNAc(a1-3)]Gal(b1-3)GlcNAc(b1-2)Man(a1-6)]Man(b1-4)GlcNAc(b1-4)GlcNAc
# Summary of the method: as §1
# [7] = molecular target: Fuc(a1-2)[GalNAc(a1-3)]Gal(b1-4)[Fuc(a1-3)]GlcNAc(b1-3)GalNAc
# Summary of the method: as §1
# [8] = molecular target: Fuc(a1-3)[Gal(b1-4)]GlcNAc(b1-6)GalNAc
# Summary of the method: as §1
# [9] = molecular target: Gal(a1-3)Gal(b1-3)GlcNAc(b1-2)Man(a1-3)[Gal(a1-3)Gal(b1-3)GlcNAc(b1-2)Man(a1-6)]Man(b1-4)GlcNAc(b1-4)GlcNAc
# Summary of the method: as §1
# [10] = molecular target: Gal(a1-3)Gal(b1-3)GlcNAc(b1-3)GalNAc
# Summary of the method: as §1
# Gal(a1-3)GalNAc = molecular target: Gal(a1-3)GalNAc
# Summary of the method: as §1
# Gal(b1-3)Gal = molecular target: Gal(b1-3)Gal
# Summary of the method: as §1
# Gal(b1-3)Gal(b1-4)GlcNAc = molecular target: Gal(b1-3)Gal(b1-4)GlcNAc
# Summary of the method: as §1
# Gal(b1-3)GalNAc = molecular target: Gal(b1-3)GalNAc
# Summary of the method: as §1
# [11] = molecular target: Gal(b1-3)GalNAc(a1-3)[Fuc(a1-2)]Gal(b1-4)Glc
# Summary of the method: as §1
# Gal(b1-3)GalNAc(b1-3)Gal = molecular target: Gal(b1-3)GalNAc(b1-3)Gal
# Summary of the method: as §1
# [12] = molecular target: Gal(b1-3)GalNAc(b1-4)Gal(b1-4)Glc
# Summary of the method: as §1
# [13] = molecular target: Gal(b1-3)GalNAc(b1-4)[Neu5Ac(a2-3)]Gal(b1-4)Glc
# Summary of the method: as §1
# Gal(b1-3)GlcNAc6S = molecular target: Gal(b1-3)GlcNAc6S
# Summary of the method: as §1
# [14] = molecular target: Gal(b1-3)[Fuc(a1-4)]GlcNAc
# Summary of the method: as §1
# [15] = molecular target: Gal(b1-3)[GlcNAc(b1-6)]GalNAc
# Summary of the method: as §1
# [16] = molecular target: Gal(b1-3)[Neu5Ac(a2-6)]GalNAc
# Summary of the method: as §1
# Gal(b1-4)Glc6S = molecular target: Gal(b1-4)Glc6S
# Summary of the method: as §1
# [17] = molecular target: Gal(b1-4)GlcNAc(b1-2)Man(a1-3)Man(b1-4)GlcNAc(b1-4)GlcNAc
# Summary of the method: as §1
# [18] = molecular target: Gal(b1-4)GlcNAc(b1-2)Man(a1-3)[GlcNAc(b1-4)][Gal(b1-4)GlcNAc(b1-2)Man(a1-6)]Man(b1-4)GlcNAc(b1-4)GlcNAc
# Summary of the method: as §1
# [19] = molecular target: Gal(b1-4)GlcNAc(b1-2)[Gal(b1-4)GlcNAc(b1-6)]Man(a1-6)[Gal(b1-4)GlcNAc(b1-2)Man(a1-3)]Man(b1-4)GlcNAc(b1-4)[Fuc(a1-6)]GlcNAc
# Summary of the method: as §1
# [20] = molecular target: Gal(b1-4)GlcNAc(b1-3)Gal(b1-4)GlcNAc(b1-3)GalNAc
# Summary of the method: as §1
# [21] = molecular target: Gal3S(b1-4)[Fuc(a1-3)]GlcNAc
# Summary of the method: as §1
# Gal3S6S(b1-4)GlcNAc6S = molecular target: Gal3S6S(b1-4)GlcNAc6S
# Summary of the method: as §1
# Gal6S(b1-4)GlcNAc6S = molecular target: Gal6S(b1-4)GlcNAc6S
# Summary of the method: as §1
# GlcA(b1-6)Gal = molecular target: GlcA(b1-6)Gal
# Summary of the method: as §1
# [22] = molecular target: GlcNAc(a1-6)Gal(b1-4)GlcNAc
# Summary of the method: as §1
# [23] = molecular target: GlcNAc(b1-2)Man(a1-3)[GlcNAc(b1-4)][GlcNAc(b1-2)Man(a1-6)]Man(b1-4)GlcNAc(b1-4)[Fuc(a1-6)]GlcNAc
# Summary of the method: as §1
# [24] = molecular target: GlcNAc(b1-3)Gal(b1-4)GlcNAc(b1-3)Gal(b1-4)GlcNAc(b1-3)Gal(b1-4)GlcNAc(b1-2)Man(a1-3)[GlcNAc(b1-3)Gal(b1-4)GlcNAc(b1-3)Gal(b1-4)GlcNAc(b1-3)Gal(b1-4)GlcNAc(b1-2)Man(a1-6)]Man(b1-4)GlcNAc(b1-4)[Fuc(a1-6)]GlcNAc
# Summary of the method: as §1
# [25] = molecular target: GlcNAc(b1-3)[GlcNAc(b1-4)][GlcNAc(b1-6)]GlcNAc
# Summary of the method: as §1
# [26] = molecular target: Man(a1-2)Man(a1-6)[Man(a1-3)]Man(a1-6)[Man(a1-2)Man(a1-2)Man(a1-3)]Man
# Summary of the method: as §1
# [27] = molecular target: Man(a1-3)[Man(a1-6)]Man(a1-6)[Man(a1-3)]Man
# Summary of the method: as §1
# [28] = molecular target: Neu5Ac(a2-3)Gal(b1-4)GlcNAc(b1-3)Gal(b1-4)[Fuc(a1-3)]GlcNAc
# Summary of the method: as §1
# [29] = molecular target: Neu5Ac(a2-3)Gal(b1-4)[Fuc(a1-3)]GlcNAc(b1-3)Gal(b1-4)[Fuc(a1-3)]GlcNAc(b1-3)Gal(b1-4)[Fuc(a1-3)]GlcNAc
# Summary of the method: as §1
# [30] = molecular target: Neu5Ac(a2-3)Gal(b1-4)[Fuc(a1-3)]GlcNAc6S
# Summary of the method: as §1
# [31] = molecular target: Neu5Ac(a2-6)Gal(b1-4)GlcNAc
# Summary of the method: as §1
# [32] = molecular target: Neu5Ac(a2-6)Gal(b1-4)GlcNAc(b1-2)[Neu5Ac(a2-6)Gal(b1-4)GlcNAc(b1-4)]Man(a1-3)[GlcNAc(b1-4)][Neu5Ac(a2-6)Gal(b1-4)GlcNAc(b1-2)[Neu5Ac(a2-6)Gal(b1-4)GlcNAc(b1-6)]Man(a1-6)]Man(b1-4)GlcNAc(b1-4)GlcNAc
# Summary of the method: as §1
# [33] = molecular target: Neu5Ac(a2-6)Gal(b1-4)GlcNAc(b1-3)Gal(b1-4)GlcNAc
# Summary of the method: as §1
# [34] = molecular target: Neu5Ac(a2-6)Gal(b1-4)GlcNAc(b1-3)GalNAc
# Summary of the method: as §1
# [35] = molecular target: Neu5Ac(a2-8)Neu5Ac(a2-8)Neu5Ac(a2-8)Neu5Ac(a2-3)[GalNAc(b1-4)]Gal(b1-4)Glc
# Summary of the method: as §1
# [36] = molecular target: Neu5Ac9Ac(a2-3)Gal(b1-4)GlcNAc
# Summary of the method: as §1
# [37] = molecular target: Neu5Gc(a2-8)Neu5Gc(a2-3)Gal(b1-4)GlcNAc
# Summary of the method: as §1
binder,measurement,setting,value
"CFEM-PPl (Pichia pastoris), F2QPV1 (protein) AVATPPACLLACAAEVVKESSDCDALNNIQCICENEGSAIHACLESTCPDGLSSTALQSFEDVCESVGTEANLDE",glycan array binding signal (z-score),[1],-0.182
same,glycan array binding signal (z-score),[2],-0.261
same,glycan array binding signal (z-score),[3],-0.299
same,glycan array binding signal (z-score),Fuc(a1-2)Gal(b1-4)Glc,-0.216
same,glycan array binding signal (z-score),[4],-0.252
same,glycan array binding signal (z-score),[5],-0.168
same,glycan array binding signal (z-score),[6],-0.271
same,glycan array binding signal (z-score),[7],2.17
same,glycan array binding signal (z-score),[8],0.273
same,glycan array binding signal (z-score),[9],-0.051
same,glycan array binding signal (z-score),[10],-0.151
same,glycan array binding signal (z-score),Gal(a1-3)GalNAc,-0.249
same,glycan array binding signal (z-score),Gal(b1-3)Gal,8.35
same,glycan array binding signal (z-score),Gal(b1-3)Gal(b1-4)GlcNAc,4.73
same,glycan array binding signal (z-score),Gal(b1-3)GalNAc,4.58
same,glycan array binding signal (z-score),[11],0.63
same,glycan array binding signal (z-score),Gal(b1-3)GalNAc(b1-3)Gal,7.59
same,glycan array binding signal (z-score),[12],11.5
same,glycan array binding signal (z-score),[13],1.48
same,glycan array binding signal (z-score),Gal(b1-3)GlcNAc6S,0.224
same,glycan array binding signal (z-score),[14],-0.109
same,glycan array binding signal (z-score),[15],1.52
same,glycan array binding signal (z-score),[16],8.06
same,glycan array binding signal (z-score),Gal(b1-4)Glc6S,0.326
same,glycan array binding signal (z-score),[17],-0.158
same,glycan array binding signal (z-score),[18],-0.371
same,glycan array binding signal (z-score),[19],0.199
same,glycan array binding signal (z-score),[20],-0.058
same,glycan array binding signal (z-score),[21],-0.308
same,glycan array binding signal (z-score),Gal3S6S(b1-4)GlcNAc6S,-0.019
same,glycan array binding signal (z-score),Gal6S(b1-4)GlcNAc6S,0.881
same,glycan array binding signal (z-score),GlcA(b1-6)Gal,1.49
same,glycan array binding signal (z-score),[22],1.68
same,glycan array binding signal (z-score),[23],-0.286
same,glycan array binding signal (z-score),[24],-0.05
same,glycan array binding signal (z-score),[25],-0.262
same,glycan array binding signal (z-score),[26],-0.274
same,glycan array binding signal (z-score),[27],-0.201
same,glycan array binding signal (z-score),[28],-0.181
same,glycan array binding signal (z-score),[29],-0.258
same,glycan array binding signal (z-score),[30],-0.175
same,glycan array binding signal (z-score),[31],-0.156
same,glycan array binding signal (z-score),[32],-0.31
same,glycan array binding signal (z-score),[33],-0.404
same,glycan array binding signal (z-score),[34],-0.218
same,glycan array binding signal (z-score),[35],-0.099
same,glycan array binding signal (z-score),[36],-0.318
same,glycan array binding signal (z-score),[37],-0.14
